We go through 22 compounds from PubChem BioAssay (NCATS).

Where “and” joins values, the source holds several entries; their conditions need not be identical. Equal values may be shown once. Results filed as inconclusive are left out. Calls of active or inactive are those of the source. Calls follow the shape of the full dose curve. Bridge positions count the residues as written; N and C are the ends. Square brackets hold non-standard residues; d marks the D form. Peptide text beside a SMILES is read from it. * marks the point of attachment. X1 = CCC(C)C(N)C1=NC(C(=O)*)CS1; dOrn = NCCC[C@@H](N)C(=O)O

A short description of assay [1]: Primary qHTS for inhibitors of SARS-S pseudo-typed particle cell entry (AID 1479145). Also: nearly all actives have a fitted effect of over 45% in size. As to activity change, negative = inhibition: % is scaled to controls: 0 for no effect and ±100 for the full control effect. The settings on record: outcome: dose series up to 57.1 µM unless noted. In general terms: Quantitative high-throughput screening tests each substance at several concentrations.
Assay [2] in a line: Primary qHTS for Huh7 cytotoxicity: counterscreen for inhibitors of MERS-S pseudotyped particle cell entry (AID 1479147). The settings on record: outcome: dose series up to 57.1 µM unless noted.
Assay [3] is described as follows: Primary qHTS for inhibitors of MERS-S pseudo-typed particle cell entry (AID 1479149). Also: nearly all actives have a fitted effect of over 60% in size. As to activity change, negative = inhibition: % is scaled to controls: 0 for no effect and ±100 for the full control effect. The settings on record: outcome: dose series up to 57.1 µM unless noted.
Assay [4] in a line: Primary qHTS for Vero E6 cytotoxicity: counterscreen for inhibitors of SARS-S pseudo-typed particle cell entry (AID 1479150). The settings on record: outcome: dose series up to 57.1 µM unless noted.
A short description of assay [5]: Cytotoxicity counterscreen for inhibitors of SARS-CoV-2 cell entry (AID 1645845). Also: nearly all actives have a fitted effect of over 50% in size. The settings on record: outcome: dose series up to 57.1 µM unless noted. Put shortly:
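Expi293F/hACE2 cells seeded overnight; cpd pin-transferred in DMSO, 1 h preincubation, + media, 48 h 37 C 5% CO2; ATPLite 1step luminescence; normalized to cells and no cells.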
Background: Counterscreens check selectivity or assay interference.

Assay [6] can be described thus: Primary qHTS to identify inhibitors of SARS-CoV-2 cell entry (AID 1645846). Also: nearly all actives have a fitted effect of over 45% in size. The settings on record: SARS-CoV-2 pseudovirus cell entry assay, luminescence; activity change, negative = inhibition: at 57.1 µM (top of the series) unless noted. Put shortly: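 Data are normalized to wells receiving SARS-CoV-2-S pseudoparticles and those given bald particles. Entry signal was luciferase luminescence in stable hACE2 Expi293F cells, 48 hr post-infection, after 1 hr compound pretreatment.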

Regarding `CC1(C)S[C@H]2[C@H](NC(=O)[C@@H](N)c3ccc(O)cc3)C(=O)N2[C@H]1C(=O)O`, the Potency entry in assay [1], in assay [2], in assay [3], in assay [4] and in assay [5] was “inactive” each time. Further, in assay [6], the activity change, negative = inhibition is -1.08% and -18.3%.

Take `CCC(C)C(N)C1=NC(C(=O)N[C@@H](CC(C)C)C(=O)N[C@H](CCC(=O)O)C(=O)N[C@H](C(=O)N[C@H]2CCCCNC(=O)[C@H](CC(N)=O)NC(=O)[C@@H](CC(=O)O)NC(=O)[C@H](Cc3cnc[nH]3)NC(=O)[C@@H](Cc3ccccc3)NC(=O)[C@H]([C@@H](C)CC)NC(=O)[C@@H](CCCN)NC2=O)[C@@H](C)CC)CS1` (some centres not stated) (X1-L[dE]IK[dOrn]I[dF]H[dD]N; lactam 4-C): the Potency result in assay [1], in assay [2], in assay [3], in assay [4] and in assay [5] was “inactive” in each case. For the same compound, in assay [6], the activity change, negative = inhibition is -8.8% [at 27.1 µM].

As for `O=C[C@H](O)[C@@H](O)[C@H](O)[C@H](O)CO`, the Potency result in assay [1], in assay [2], in assay [3], in assay [4], in assay [5] and in assay [6] was “inactive” in each case.

`CNC(=O)C[C@@H](N)C(=O)N[C@@H](C(=O)N[C@@H]1C(=O)N2[C@@H]1SC(C)(C)[C@@H]2C(=O)O)c1ccc(O)cc1`: the Potency result in assay [1], in assay [2], in assay [3], in assay [4] and in assay [5] was “inactive” throughout. The activity change, negative = inhibition in assay [6] was -19.8%.

Turning to `C[C@]12CCC3c4ccc(OS(=O)(=O)O)cc4CCC3C1CCC2=O` (some centres not stated), the Potency entry in assay [1], in assay [2], in assay [3], in assay [4] and in assay [5] was “inactive” each time. Further, in assay [6], the activity change, negative = inhibition is -13.1%.

As for `CC(C(=O)O)c1ccc(C2CCCCC2)c2ccccc12` (configuration not stated), the Potency entry in assay [1], in assay [2], in assay [3], in assay [4] and in assay [5] was “inactive” in each case. In addition, the activity change, negative = inhibition in assay [6] is -4.82%.

For the compound `O=C1C(c2[nH]c3ccc(S(=O)(=O)O)cc3c2O)=Nc2ccc(S(=O)(=O)O)cc21`, the Potency result in assay [1], in assay [2], in assay [3], in assay [4] and in assay [5] was “inactive” each time. Also, in assay [6], the activity change, negative = inhibition is -23%.

In the case of `CC(=O)OCC1=C(C(=O)O)N2C(=O)[C@@H](NC(=O)CC#N)[C@H]2SC1`, the Potency result in assay [1], in assay [2], in assay [3], in assay [4], in assay [5] and in assay [6] was “inactive” in each case.

Take `CC(C)(C)C(=O)OCC(=O)[C@H]1CC[C@H]2[C@@H]3CCC4=CC(=O)CC[C@]4(C)[C@H]3CC[C@]12C`: the Potency result in assay [1], in assay [2], in assay [3], in assay [4] and in assay [5] was “inactive” each time. The activity change, negative = inhibition in assay [6] is -13%.

Regarding `CO/N=C(/C(=O)N[C@@H]1C(=O)N2C(C(=O)O)=CCS[C@H]12)c1csc(N)n1`, the Potency entry in assay [1], in assay [2], in assay [3], in assay [4] and in assay [5] was “inactive” throughout. Besides, in assay [6], the activity change, negative = inhibition is -20.9%.

For `C/C=C(/C)C(=O)O[C@H]1C(C)=CC23C(=O)C(C=C(CO)[C@@H](O)[C@]12O)[C@H]1[C@@H](C[C@H]3C)C1(C)C` (some centres not stated), the Potency result in assay [1], in assay [2], in assay [3], in assay [4], in assay [5] and in assay [6] was “inactive” throughout.

Take `CCCCCCCCCCCC(=O)OCN1C(=O)CCc2ccc(OCCCCN3CCN(c4cccc(Cl)c4Cl)CC3)cc21`: the Potency result in assay [1], in assay [2], in assay [3], in assay [4] and in assay [5] was “inactive” in each case. The activity change, negative = inhibition in assay [6] was -17.3% [at 19 µM].

Turning to `C=CC[N+]1([C@H]2C[C@H]3[C@@H]4CC[C@H]5C[C@H](O)[C@@H](N6CCOCC6)C[C@]5(C)[C@H]4CC[C@]3(C)[C@H]2OC(C)=O)CCCC1`, the Potency result in assay [1], in assay [2], in assay [3], in assay [4] and in assay [5] was “inactive” in each case. The activity change, negative = inhibition in assay [6] is -19.7% and -28.9%.

On to `CN(C(=O)CO)c1c(I)c(C(=O)NCC(O)CO)c(I)c(C(=O)NCC(O)CO)c1I` (configuration not stated), for which the Potency entry in assay [1], in assay [2], in assay [3], in assay [4] and in assay [5] was “inactive” in each case. Besides, the activity change, negative = inhibition in assay [6] was -14.3%.

`O=P(O)(O)OP(=O)(O)O`: the Potency result in assay [1], in assay [2], in assay [3], in assay [4] and in assay [5] was “inactive” throughout. Moreover, the activity change, negative = inhibition in assay [6] is -3.78%.

As to `O=C(O)[C@@H]1CCCN1`, the Potency result in assay [1], in assay [2], in assay [3], in assay [4], in assay [5] and in assay [6] was “inactive” in each case.

Take `CCC(Oc1ccccc1)C(=O)N[C@@H]1C(=O)N2[C@@H]1SC(C)(C)[C@@H]2C(=O)O` (some centres not stated): the Potency result in assay [1], in assay [2], in assay [3], in assay [4] and in assay [5] was “inactive” in each case. In assay [6], the activity change, negative = inhibition is -26.6% [at 114 µM].

With `C#C[C@]1(O)CC[C@H]2[C@@H]3CCC4=CC(=O)CCC4[C@H]3CC[C@@]21CC` (some centres not stated), the Potency result in assay [1], in assay [2], in assay [3], in assay [4] and in assay [5] was “inactive” throughout. Besides, the activity change, negative = inhibition in assay [6] was -19.1%.

Turning to `CS(=O)(=O)n1cc2c(n1)CN([C@H]1CO[C@H](c3cc(F)ccc3F)[C@@H](N)C1)C2`, the Potency entry in assay [1], in assay [2], in assay [3], in assay [4] and in assay [5] was “inactive” throughout. Further, the activity change, negative = inhibition in assay [6] is -25.8%.

For the compound `[2H]C([2H])([2H])C(O)(CCO[C@@H](C)[C@H]1CC[C@H]2/C(=C/C=C3\C[C@@H](O)C[C@H](O)C3=C)CCC[C@]12C)C([2H])([2H])[2H]`, the Potency entry in assay [1], in assay [2], in assay [3], in assay [4] and in assay [5] was “inactive” in each case. In addition, in assay [6], the activity change, negative = inhibition is -6.57%.

As for `CCC(=O)OCC(=O)[C@]1(OC(=O)CC)[C@H](C)C[C@H]2[C@H]3[C@H]([C@@H](O)C[C@@]21C)[C@@]1(C)C=CC(=O)C=C1C[C@H]3Cl`, the Potency result in assay [1], in assay [2], in assay [3], in assay [4] and in assay [5] was “inactive” in each case. In addition, the activity change, negative = inhibition in assay [6] was -6.25%.

For `CCC(C(=O)NC(N)=O)c1ccccc1` (configuration not stated), the Potency entry in assay [1], in assay [2], in assay [3], in assay [4] and in assay [5] was “inactive” each time. Further, the activity change, negative = inhibition in assay [6] was -16.3%.
